As a reminder, the % Inhibition is the change of the read-out against control, counted positive when it falls.

Molecules are shown by their SMILES. The campaign covered roughly 4,800 compounds. About 420 (8.8%) showed an effect of 50% or more. This is one part of a sample in which strong results are shown more often than they occur.

The test system of this assay is Plasmodium falciparum. The assay can be described thus: Confirmatory screen in NF54 nanoGlo assay, in single point, at 2uM, 72h. The conditions noted are these: timepoint 72 hour. The assay is classed as functional, Erythrocyte.
As to `O=C(CCn1c(=O)[nH]c2ccsc2c1=O)NCc1ccccc1`, the “% Inhibition” value is 37%. Under `COc1cc(CNCc2cccs2)ccc1OCc1ccccc1C` stands -7%; under `COc1ccc2c(c1)/C(=C1/SC(C(C)=O)=C(c3ccccc3)S1)C(=S)C(C)(C)N2C(=O)Nc1ccc(Cl)c(Cl)c1`, -7%.

For `COc1ccc(-c2cc3ncc(C(=O)c4cc(Cl)ccc4O)cn3n2)cc1`, the “% Inhibition” value came to 72%. Under `CC1(C)Cc2nc3ccccc3c(NCc3ccccc3)c2[C@@H](O)C1` stands 44%. The same measure for `CN1CCN([C@H]2CCN(c3ccnc4ccc(Cl)cc34)C[C@H]2CCCO)CC1`: 26%; for `Cc1noc([C@H](C)S(=O)(=O)Cc2cc(C)on2)n1`: 0%; for `CC(C)(C)C(=O)NCCNC(=O)c1ccccn1`: 8%. The same measure for `CCc1nc2cc(N3CCC(C(=O)Nc4ccc5c(c4)OCO5)CC3)cnc2nc1CC`: 61%.

In the case of `CCOc1ccccc1C(=O)Nc1c(-n2cnnc2)nn(C)c1C`, the “% Inhibition” value is 2%. Under `Brc1ccc2c(c1)CN(Cc1c[nH]cn1)CCO2` stands 4%; under `COc1cccc(C2C(NC(=O)c3ccoc3)CCN2C2CC2)c1` (centres undefined), -10%; under `COc1ccccc1CNCCNC(=O)c1ccncc1`, 8%. With `O=C(c1ccccn1)N1CC(n2cnnc2[C@@H]2CCCO2)C1`, the “% Inhibition” value is reported as -8%. Under `O=C(CNC(=O)[C@H]1CC[C@H](CNS(=O)(=O)c2ccccc2)CC1)N1CCN(c2ccccc2)CC1` stands 4%. Under `Brc1ccc2sncc2c1` stands -3%; under `Cc1cccc(CN2C(=O)[C@@H]3CCCN3c3ccc(C#N)cc32)c1`, 0%; under `CC12CN(S(=O)(=O)c3ccc4c(c3)OCCO4)C3(C(=O)OCc4ccccc4)CC1CCC23C` (centres undefined), 59%. In the case of `COc1ccc(-c2noc(Cn3c(=O)c4ccccc4n(CC(=O)Nc4cc(Cl)ccc4C)c3=O)n2)cc1`, the “% Inhibition” value is listed as -3%. The same measure for `CCc1nnc2ccc(S(=O)(=O)Nc3ccc(Cl)cc3)cn12`: 8%; for `O=c1[nH]c2nc(N3CCC(N4CCCCC4)CC3)ncc2c(=O)n1-c1ccc2c(c1)OCO2`: -9%; for `CC(C)N(C)CC1CCN(C(=O)c2cc(-c3ccccc3)c(N3CCOCC3)s2)CC1`: -4%. Under `O=C(O)Cc1sc(-c2ccccc2)nc1O` stands 1%; under `COc1ccc(C2=Nc3ccc(S(=O)(=O)N4CCOCC4)cc3S(=O)(=O)N2)cc1`, -10%. Under `Cc1cc(C)cc(Nc2nc(C)cc(=O)n2CC(=O)Nc2ccc(C)cc2Br)c1` stands -8%; under `CNC(=O)[C@@H]1C[C@H](NCc2cc(OC)c(OC)c(OC)c2)CN1CC(c1ccccc1)c1ccccc1`, 63%; under `CCCNC(=O)C1=Cc2ccccc2OC=C1`, -9%. Turning to `O=C(c1[nH]nc(C2CC2)c1Br)N1CCC12CCC2`, the “% Inhibition” value is listed as -8%. On to `O=C(Cc1c[nH]c2ccccc12)Nc1ccc(Cl)c2ncccc12`, for which the “% Inhibition” value is 5%. Under `c1ccc(Cn2ncc3cc(-c4nc(C5CC5)no4)cnc32)cc1` stands 3%; under `N#Cc1ccc(NCCc2ccc(O)cc2)cn1`, -9%.

For `Cc1cc(C)nc(NCCC[C@H]2CCCCO2)n1`, the “% Inhibition” value came to -6%.

With `CC(CNc1ccccn1)N1CCOCC1C` (centres undefined), the “% Inhibition” value amounted to -5%. Under `Cc1cc(NC(=O)c2occc2-c2ccccc2)sn1` stands -2%; under `Cc1ccc(S(=O)(=O)c2c(NS(=O)(=O)c3ccccc3)n(CCc3ccccc3)c3nc4ccccc4nc23)cc1`, 100%; under `CN(c1nc2c(cnn2C)c(=O)[nH]1)C1CCCC1c1ccc(C(F)(F)F)cc1` (centres undefined), 6%.

Take `COc1ccc(C(=O)Nc2ccc3c(c2)C(=O)Nc2cccnc2O3)cc1OC`: the “% Inhibition” value is on record as 46%. Under `O=C(NC(Cn1ccccc1=O)c1ccccc1)C1CCOC1` (centres undefined) stands 2%; under `O=C(C[C@@H]1C=CCC1)Nc1nc(-c2ccc(Cl)cc2)cs1`, 2%.

For the compound `Cc1ccc(O)c(CNc2ccc3c(c2)OCC3(C)C)n1`, the “% Inhibition” value is reported as -7%. The same measure for `O=C(CCc1ccc(Cl)c(C(F)(F)F)c1)N1CC[C@H](N2CCc3ccccc3C2)C1`: 52%. Under `Cc1ccc(S(=O)(=O)N2CCC(c3csc(N)n3)CC2)cc1` stands -9%; under `CC(C)(C)OC(=O)N1C[C@@H](O)CC1=O`, -11%. The same measure for `Cc1ncsc1C(=O)N1CCC2(CCCCC2)C1`: -14%; for `O=C(CCC(=O)c1ccc(F)cc1F)NS(=O)(=O)c1cccnc1`: -4%; for `Oc1ccc([C@@H](c2cn(-c3nc(-c4ccc(Cl)cc4)cs3)nc2-c2ccccc2)c2c(-c3ccccc3)nn(-c3nc(-c4ccc(Cl)cc4)cs3)c2O)cc1`: 6%.

For `Cc1cc2nnc(-c3nc4ccccc4[nH]3)c(N)n2n1`, the “% Inhibition” value is reported as -10%. Take `Cc1cc(=O)[nH]c(-n2nc(C3CC3)cc2NC(=O)C(c2ccccc2)c2ccccc2)n1`: the “% Inhibition” value worked out at 91%. The same measure for `O=C1C[C@H](c2cccnc2)c2cnn(C3CCCC3)c2N1`: 6%; for `N#Cc1nc2c(C#N)c(N)n(CCc3ccccc3)c2nc1C#N`: 87%; for `Cc1ccc(-c2noc(CCC(=O)NC[C@H]3CCCO3)n2)c(=O)n1C(C)C`: -1%. Under `CC(C)Oc1cccnc1C(=O)N(C)c1cnn(C)c1` stands -5%; under `COc1ccsc1S(=O)(=O)N1CCC(n2ccnc2)CC1`, -3%. The same measure for `Cc1c(C)n(CC(O)CNC(C)c2ccccc2)c2c(Cl)cccc12` (centres undefined): 64%; for `Cc1cccc(NC(=O)[C@@H](C#N)C(=O)C2CCC2)c1`: 0%. On to `O=C(C[C@H]1CCC(=O)N(CC2CC2)CC1)Nc1ccccc1F`, for which the “% Inhibition” value is 4%. On to `CC(C)Nc1nc2nonc2n2cnnc12`, for which the “% Inhibition” value amounted to 69%. The same measure for `O=C(Nc1cc(NC(=O)c2ccc(F)cc2)cc(Oc2cccnc2)c1)c1ccc(F)cc1`: -1%; for `C=CCN1C(=O)OC(C)(CCC=C(C)C)C1(C)O` (centres undefined): 9%. The same measure for `Cc1cc(C)nc([C@@H](C#N)C(=O)c2ccnc(OCC(F)F)c2)n1`: -7%; for `C=CCC(N)(CC=C)c1ccc(C)cc1`: -6%; for `CCS(=O)(=O)N1CCN(c2c(C)n(-c3ccccc3)c(=O)n(C)c2=O)CC1`: 2%.

Take `COC1CCCCC1NC(=O)c1ccc(-c2noc(C(F)(F)F)n2)cc1` (centres undefined): the “% Inhibition” value is -1%. Under `CN(c1ccc(Br)cc1)S(=O)(=O)c1ccc2c(c1)CCN2C(=O)C1CCC1` stands -7%; under `C[C@@H](CNc1ncc(C(=O)N2CCOCC2)cc1Cl)c1nncn1C`, -12%; under `Cc1nc2ccccc2cc1OCc1ccc(F)cc1`, 3%. Take `CCOc1ccc(NC(=O)c2ccc3c(c2)N(CC)[C@@H]2CCCCN2C3=O)cc1`: the “% Inhibition” value worked out at 7%.

For the compound `Cc1cccc(N2CCN(C(=O)c3ccc4c(c3)C(=O)N(c3cc(C)on3)C4=O)C[C@@H]2C)c1`, the “% Inhibition” value is -3%. Regarding `COc1ccc(N2CCN(c3nc(-c4ccccc4)cs3)CC2)cc1`, the “% Inhibition” value is given as -6%.

Turning to `O=C(O)Cc1ccc(OCc2nc(-c3ccsc3)no2)cc1`, the “% Inhibition” value is given as -2%. The same measure for `O=S(=O)(Cc1ccccc1)Nc1nnc[nH]1`: -1%; for `COc1ccc(CNC(=O)Nc2ccc3c(c2)N(C(=O)c2ccccc2)CCC3)cc1OC`: 25%; for `O=C(Cc1ccc(Cl)cc1Cl)N1CCc2[nH]nc(C(=O)N3CCN(c4ccccc4)CC3)c2C1`: -1%.

With `Cc1ccc(-n2nc(C)cc2NC(=O)CN2CCCN(c3ccc(C(F)(F)F)cn3)CC2)cc1`, the “% Inhibition” value was determined as 6%. The same measure for `O=S(=O)(c1ccccc1)N1CCC(Nc2ccc(Br)cc2)CC1`: 10%; for `CC(C)(C)OC(=O)NCc1ccccc1O`: 1%. As to `CCn1cc(Br)c(=O)c(NC(=O)[C@H]2CCCOC2)c1`, the “% Inhibition” value was -7%. Under `Cc1nnc(NC(=O)c2cc(N3CCCC3)ncn2)s1` stands 14%. Under `CCN(C(C)=O)c1ccc(Cl)cc1F` stands -13%; under `Cc1ncccc1C(=O)NCCc1csc(-c2ccccc2)n1`, -11%; under `COc1cc2c(cc1OC)[C@@H](NC(=O)c1cnc(C3(C)OCCO3)s1)CCCC2`, 50%. The same measure for `Cc1ccc(/N=C(\N)C(Cl)(Cl)Cl)c(C)c1`: -2%; for `c1cc([C@@H]2CCCCN2c2nc(C3CC3)ns2)n[nH]1`: 2%. For `O=C(NCC1CCCCC1)c1cn[nH]c1-c1ccccc1`, the “% Inhibition” value was -4%. On to `COc1ncccc1C(=O)NC[C@H](C)S(N)(=O)=O`, for which the “% Inhibition” value is on record as 4%. On to `O=c1c2ccccc2nc2cc(-c3ccc(O)cc3)c(-c3ccccc3)nn12`, for which the “% Inhibition” value came out at 53%. The same measure for `Cc1ccc(-c2cc(C(=O)Nc3nnc(C(C)C)s3)no2)cc1F`: 39%. The same measure for `COc1cccc2nc(C[C@H]3CN(CC(C)C)CC[C@H]3CC(=O)O)[nH]c12`: -9%. As to `Cc1ccc(S(=O)(=O)N(CC(=O)NC2CCN(C)CC2)c2cccc(Cl)c2)cc1`, the “% Inhibition” value is -7%. Under `Cc1ccc(S(=O)(=O)Cc2nc(-c3ccc(C(=O)NCc4ccccc4C)cc3)oc2C)cc1` stands -13%; under `CN(C)Cc1ccc(O)c(CCc2ccccc2)n1`, 29%. The same measure for `C[C@H]1CN(Cc2cc3c(cc2Br)OCO3)CCN1S(C)(=O)=O`: -2%; for `Cc1cc(CS(=O)(=O)NCCOc2ccc(Cl)cc2)on1`: 2%. The same measure for `CC(C)NC(=O)N(C)Cc1ccc(F)cc1`: 0%; for `Oc1cccc(CN2CCC3(CC2)C[C@H](c2ccccc2)CN(C2CC2)C3)c1`: 31%; for `COc1ccc(Cl)cc1CNC[C@H](C)O`: -6%. Take `Cc1cc(NC(=O)Cn2c(=O)n(CCc3ccccc3)c(=O)c3ccccc32)no1`: the “% Inhibition” value is listed as 4%. Consider `Cc1cnccc1NCCNC1CCN(c2ccc3c(c2)CCC3)CC1`, for which the “% Inhibition” value is recorded as 72%. Consider `C[C@H](NC(=O)c1nnn(C)c1C(F)(F)F)c1cscn1`, for which the “% Inhibition” value is 7%. The same measure for `CCOC(=O)c1cc(-c2ccccc2)n(NC(=O)COc2ccc(Cl)cc2)c1C`: -11%. Turning to `Oc1ccc2ncccc2c1[C@@H](Nc1ccccn1)c1cccc(Br)c1`, the “% Inhibition” value worked out at 67%. Under `Cc1nc(C)c(CN2C(=O)C3CCCCC3C2=O)s1` (centres undefined) stands -2%. With `CC(=O)c1cccc(NC(=O)Cc2c(C)nc3nc(C4CCCCC4)nn3c2C)c1`, the “% Inhibition” value was determined as 5%. Under `COc1ccc2c(NC(=O)Cc3c(C)noc3C)n[nH]c2c1` stands 0%.

These data come from ChEMBL document CHEMBL4888484, “Replenishing the malaria drug discovery pipeline: Screening and hit evaluation of the MMV Hit Generation Library 1 (HGL1) against asexual blood stage Plasmodium falciparum ,using a nano luciferase reporter read-out” (2022).
